Several values for one entry are separate records, joined by “and”; a condition that tells them apart may be missing. Identical values can stand only once. Activity calls are given as the source filed them.
Tests used:
[1] = target: Albumin (Bos taurus) (UniProt P02769); assay: compounds binding labelled BSA control protein – biochemical, small-molecule microarray, Alexa647 label, 635/667 nm fluorescence, artefact control for SMM control protein annotation, profiling panel (AID 1118); settings: BSA-A647 binding, fluorescence 635 nm, higher = more signal;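 further: score merges 667 nm emission intensity and signal-to-noise per printed compound spot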
Sequence of Albumin (Bos taurus) (P02769 whole entry, looked up): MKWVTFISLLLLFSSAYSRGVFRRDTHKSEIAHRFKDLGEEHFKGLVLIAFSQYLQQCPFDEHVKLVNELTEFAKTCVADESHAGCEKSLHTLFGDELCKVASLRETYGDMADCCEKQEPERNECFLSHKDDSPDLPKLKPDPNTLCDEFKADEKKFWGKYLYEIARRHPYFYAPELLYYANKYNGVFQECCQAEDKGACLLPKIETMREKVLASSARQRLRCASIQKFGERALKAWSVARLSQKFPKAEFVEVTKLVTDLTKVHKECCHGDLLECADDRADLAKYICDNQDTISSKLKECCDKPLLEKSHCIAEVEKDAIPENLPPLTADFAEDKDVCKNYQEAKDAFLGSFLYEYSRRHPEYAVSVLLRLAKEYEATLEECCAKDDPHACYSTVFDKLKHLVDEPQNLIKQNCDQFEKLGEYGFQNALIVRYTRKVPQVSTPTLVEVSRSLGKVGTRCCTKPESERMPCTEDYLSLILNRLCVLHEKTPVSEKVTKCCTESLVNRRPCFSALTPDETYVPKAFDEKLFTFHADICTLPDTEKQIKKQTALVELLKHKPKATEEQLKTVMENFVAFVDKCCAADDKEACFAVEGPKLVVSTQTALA

[2] = probe aXIP binding to arrayed compounds – biochemical, NeuroSMM set, 635/667 nm fluorescence, primary screen (AID 1119); settings: small-molecule microarray, higher = more signal, called active from +8 up or from −8 down;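 further: probe is the protein aXip251-270 applied at 1 µg/mL to compound-printed slides; binding of probe to printed compounds measured as 667 nm fluorescence plus signal to noise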
[3] = probe aNOTCH3 binding on compound microarray – biochemical, small-molecule microarray, 635/667 nm fluorescence, primary screen (AID 1120); settings: higher = more signal;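 further: probe is a biotin-tagged antibody raised against NOTCH3 rather than NOTCH3 protein; score merges spot fluorescence near 667 nm with spot signal to noise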
[4] = probe aNOTCH2 binding on compound microarray – biochemical, small-molecule microarray, 635/667 nm fluorescence, primary screen (AID 1121); settings: higher = more signal;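 further: score merges feature fluorescence read at 667 nm with its signal to noise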
[5] = target: Carbonic anhydrase 2 (Homo sapiens) (UniProt P00918); assay: compounds binding carbonic anhydrase 2 – biochemical, small-molecule microarray, Alexa647-labelled CAII, profiling panel (AID 1122); settings: CAII-A647 binding fluorescence, higher = more signal
[6] = COS7 lysate on small-molecule microarray, probe aHis, 635 nm (AID 1123); settings: COS7 cell lysate, fluorescence, higher = more signal;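 further: z-score combines 667nm fluorescence intensity with signal-to-noise per printed compound spot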
[7] = probe aLAP1 signal on lysate-treated microarray – cell lysate, small-molecule microarray, COS7 lysate, primary screen (AID 1124); settings: probe aLAP1, fluorescence, higher = more signal;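 further: lysate comes from COS7 cells expressing LAP1 and is applied at 0.3 µg/mL; score merges spot fluorescence near 667 nm with signal-to-noise over triplicate slides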
[8] = test system: Sam68 (KHDRBS1); assay: compounds binding KHDRBS1 protein – biochemical, small-molecule microarray, 635 nm fluorescence, primary screen (AID 1125); settings: higher = more signal;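 further: score merges 667 nm channel intensity with signal to noise over triplicate slides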
[9] = test system: Chordin-like protein 2 (CHRDL2); assay: compounds binding chordin-like 2 – biochemical, small-molecule microarray, 635 nm fluorescence, primary screen (AID 1126); settings: fluorescence 635 nm, higher = more signal;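 further: printed compound slides probed with Chrdl2 protein at 4 µg/mL for 1 h at 4 C; score merges 667 nm emission intensity with signal to noise over three replicate slides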
[10] = target: Concanavalin-A (Canavalia ensiformis) (UniProt P02866); assay: compounds binding concanavalin A lectin – biochemical, small-molecule microarray, Alexa647 label, 635 nm, artefact control for SMM control protein annotation, primary screen (AID 1127); settings: ConA-A647 binding fluorescence, higher = more signal;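 further: z combines 667 nm emission intensity with signal-to-noise across three replicate slides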
Sequence of Concanavalin-A (Canavalia ensiformis) (P02866 whole entry, looked up): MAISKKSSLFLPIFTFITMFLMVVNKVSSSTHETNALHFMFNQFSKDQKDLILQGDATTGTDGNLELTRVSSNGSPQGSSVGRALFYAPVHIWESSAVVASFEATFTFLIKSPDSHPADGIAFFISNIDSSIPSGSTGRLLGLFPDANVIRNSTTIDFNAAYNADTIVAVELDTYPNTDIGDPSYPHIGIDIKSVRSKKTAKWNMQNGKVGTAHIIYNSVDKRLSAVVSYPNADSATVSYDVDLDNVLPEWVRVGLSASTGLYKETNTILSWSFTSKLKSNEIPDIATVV

[11] = compounds binding Alexa647 anti-His antibody – biochemical, small-molecule microarray, 635 nm fluorescence, artefact control for SMM control protein annotation, primary screen (AID 1128); settings: higher = more signal;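 further: score merges feature fluorescence with signal-to-noise for each printed compound spot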
[12] = test system: Human papillomavirus type 1a E7 protein (residues 1-88); assay: HPV1a E7 small-molecule binders, primary screen, biochemical, small-molecule microarray, residues 1-88, 635 nm (AID 1129); settings: small-molecule microarray binding, fluorescence 635 nm; higher = more signal
[13] = target: Focal adhesion kinase 1 (Homo sapiens) (UniProt Q05397); assay: PTK2 protein binding on printed compound slides – biochemical, small-molecule microarray, 635/667 nm fluorescence, BSA, DTT, primary screen (AID 1130); settings: 635 nm fluorescence, higher = more signal;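 further: composite of spot emission at 667 nm and signal to noise over triplicate slides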
Sequence of Focal adhesion kinase 1 (Homo sapiens) (Q05397 whole entry, looked up): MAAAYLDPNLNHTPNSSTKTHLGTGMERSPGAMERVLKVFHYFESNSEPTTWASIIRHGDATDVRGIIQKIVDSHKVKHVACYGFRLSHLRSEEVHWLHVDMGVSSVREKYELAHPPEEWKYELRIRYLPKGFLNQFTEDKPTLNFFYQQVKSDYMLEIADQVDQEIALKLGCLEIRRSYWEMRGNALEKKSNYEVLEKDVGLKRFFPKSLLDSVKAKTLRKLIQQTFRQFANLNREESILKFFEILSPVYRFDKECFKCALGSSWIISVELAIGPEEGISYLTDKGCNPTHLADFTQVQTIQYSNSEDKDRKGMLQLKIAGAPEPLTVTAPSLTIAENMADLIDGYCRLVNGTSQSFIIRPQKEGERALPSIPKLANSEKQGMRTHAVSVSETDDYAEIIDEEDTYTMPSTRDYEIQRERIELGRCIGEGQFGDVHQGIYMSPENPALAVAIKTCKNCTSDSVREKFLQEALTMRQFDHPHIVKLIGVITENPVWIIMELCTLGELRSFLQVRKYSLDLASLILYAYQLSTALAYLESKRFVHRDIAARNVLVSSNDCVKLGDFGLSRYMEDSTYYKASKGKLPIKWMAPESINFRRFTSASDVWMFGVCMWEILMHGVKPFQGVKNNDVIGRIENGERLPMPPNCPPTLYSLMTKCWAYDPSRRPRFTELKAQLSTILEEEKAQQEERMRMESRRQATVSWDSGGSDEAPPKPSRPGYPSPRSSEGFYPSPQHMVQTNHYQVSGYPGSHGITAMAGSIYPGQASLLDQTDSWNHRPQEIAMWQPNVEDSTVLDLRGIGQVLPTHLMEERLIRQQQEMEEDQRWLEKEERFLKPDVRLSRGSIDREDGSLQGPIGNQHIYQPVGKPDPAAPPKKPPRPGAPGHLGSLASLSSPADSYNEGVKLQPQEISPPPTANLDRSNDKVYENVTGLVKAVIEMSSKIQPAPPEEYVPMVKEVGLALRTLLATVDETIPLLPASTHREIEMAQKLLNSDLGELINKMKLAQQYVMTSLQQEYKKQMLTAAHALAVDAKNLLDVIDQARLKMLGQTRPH

[14] = test system: Fibrinogen (Alexa647-labelled); assay: Alexa647-fibrinogen binding to printed small molecules – biochemical, small-molecule microarray, 635/667 nm fluorescence, artefact control for SMM control-protein annotation, profiling panel (AID 1131); settings: fibrinogen-A647 binding fluorescence, higher = more signal;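 further: z-score merges 667 nm fluorescence with per-spot signal-to-noise over triplicate slides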
[15] = target: Follistatin (Homo sapiens) (UniProt P19883); assay: FST protein binding to printed compounds – biochemical, small-molecule microarray, 635/667 nm fluorescence, primary screen (AID 1132); settings: 635 nm fluorescence, higher = more signal
Sequence of Follistatin (Homo sapiens) (P19883 whole entry, looked up): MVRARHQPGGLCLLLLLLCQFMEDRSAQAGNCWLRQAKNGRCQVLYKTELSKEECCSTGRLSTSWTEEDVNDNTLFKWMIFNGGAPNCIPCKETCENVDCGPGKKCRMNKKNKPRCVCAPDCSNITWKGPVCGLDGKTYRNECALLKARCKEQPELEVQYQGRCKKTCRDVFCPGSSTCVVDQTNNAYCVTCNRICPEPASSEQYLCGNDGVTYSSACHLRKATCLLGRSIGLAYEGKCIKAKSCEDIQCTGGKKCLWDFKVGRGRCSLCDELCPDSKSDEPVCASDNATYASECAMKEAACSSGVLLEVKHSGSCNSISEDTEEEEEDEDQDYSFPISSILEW

[16] = target: Fibroblast growth factor 2 (Homo sapiens) (UniProt P09038); assay: basic fibroblast growth factor binding to printed compounds – biochemical, small-molecule microarray, 635/667 nm fluorescence, primary screen (AID 1133); settings: FGF2, fluorescence 635/667, higher = more signal
Sequence of Fibroblast growth factor 2 (Homo sapiens) (P09038 whole entry, looked up): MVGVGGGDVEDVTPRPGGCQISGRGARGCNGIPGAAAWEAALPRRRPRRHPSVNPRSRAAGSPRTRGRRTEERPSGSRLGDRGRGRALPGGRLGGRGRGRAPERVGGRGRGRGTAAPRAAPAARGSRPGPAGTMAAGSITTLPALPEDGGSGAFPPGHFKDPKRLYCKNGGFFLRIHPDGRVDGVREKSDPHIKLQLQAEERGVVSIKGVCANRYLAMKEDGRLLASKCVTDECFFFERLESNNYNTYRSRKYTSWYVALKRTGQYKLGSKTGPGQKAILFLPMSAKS

[17] = JC-1 mitochondrial potential readout, lung cancer cells – cell-based, A549, JC-1 fluorescence, basal, 24 h, 100 nL, profiling panel (AID 1138); settings: higher = more signal;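 further: A549 lung adenocarcinoma cells under basal conditions with no added stimulus; test concentration not given here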
[18] = test system: Lefty1; assay: Lefty1 protein binding to printed compounds – biochemical, small-molecule microarray, 635/667 nm fluorescence, primary screen (AID 1139); settings: fluorescence 635/667, higher = more signal
[19] = test system: wheat germ agglutinin (Triticum aestivum), Alexa647-labelled; assay: Alexa647-WGA lectin binding to printed small molecules – biochemical, small-molecule microarray, 635/667 nm fluorescence, artefact control for SMM control-protein annotation, profiling panel (AID 1140); settings: WGA-A647 binding, 635 nm fluorescence, higher = more signal;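 further: score merges 667 nm feature emission with signal to noise over triplicate slides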
[20] = target: Luciferin 4-monooxygenase (Photinus pyralis) (UniProt P08659); assay: inhibition of purified Photinus pyralis luciferase – biochemical, luminescence, purified enzyme, 2006 set, primary screen (AID 1141); settings: purified firefly luciferase, SteadyGlo luminescence, 30 min; higher = more signal, called active from +8 up or from −8 down;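 further: cell-free assay with purified firefly luciferase at 100 ng per well in PBS; test concentration not given here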
Sequence of Luciferin 4-monooxygenase (Photinus pyralis) (P08659 whole entry, looked up): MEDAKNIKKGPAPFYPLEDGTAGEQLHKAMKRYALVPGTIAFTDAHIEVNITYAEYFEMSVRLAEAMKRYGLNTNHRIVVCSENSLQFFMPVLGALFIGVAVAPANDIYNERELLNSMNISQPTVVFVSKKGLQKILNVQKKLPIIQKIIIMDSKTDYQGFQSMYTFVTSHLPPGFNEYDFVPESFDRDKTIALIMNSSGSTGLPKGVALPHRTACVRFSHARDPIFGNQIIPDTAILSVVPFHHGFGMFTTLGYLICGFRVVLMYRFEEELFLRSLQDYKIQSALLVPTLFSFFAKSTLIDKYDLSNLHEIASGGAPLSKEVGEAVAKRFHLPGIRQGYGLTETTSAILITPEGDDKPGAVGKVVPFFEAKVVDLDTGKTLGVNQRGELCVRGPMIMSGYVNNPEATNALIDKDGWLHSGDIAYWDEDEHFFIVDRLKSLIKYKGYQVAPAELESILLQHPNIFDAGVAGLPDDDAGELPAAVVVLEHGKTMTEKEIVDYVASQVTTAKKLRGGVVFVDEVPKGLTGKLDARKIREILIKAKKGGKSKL

SMILES | composite z-score [1] | composite Z-score [2] | composite z-score [3] | composite z-score [4] | composite z-score [5] | composite z-score [6] | composite z-score [7] | composite z-score [8] | composite z-score [9] | composite z-score [10] | composite z-score [11] | composite z-score [12] | composite z-score [13] | composite z-score [14] | composite z-score [15] | composite z-score [16] | z-score [17] | composite z-score [18] | composite z-score [19] | z-score [20]
CO[C@H]1COC(=O)[C@H](C)NC(=O)CC=C[C@@H](C)[C@H](OC)COC(=O)CC=C[C@@H]1C | -0.956 | 0.536 (inactive) | -0.0716 | -0.161 | -0.719 | -0.705 | -0.796 | -0.25 | 1.49 | -1.85 | -0.284 | -1.4 | -0.348 | -1.86 | 1.28 | 1.71 | 0.106 | 1.62 | -0.655 | -0.885 (inactive)
C=CCN(CCCC)C(=O)C(c1cccs1)N(C(=O)/C=C\C(=O)O)c1ccc(CCO)cc1 (stereo not given) | -1.02 and -2.4 | 0.127 (inactive) and -0.0505 (inactive) | -0.437 and -0.449 | -0.171 and -0.202 | 0.864 and 0.861 | 0.0769 and -0.501 | 0.132 and -0.426 | -0.798 and -1.53 | -1.26 and -4.41 | -1.83 and -1.63 | 1.25 and -2.52 | -0.505 and -1.38 | -0.504 and -1.21 | -1.08 and -1.59 | -1.43 and -2.34 | -1.47 and -2.18 | 0.65 and 0.624 | -1.58 and -2.71 | 0.266 and -2.25 | -2.48 (inactive) and -2.8 (inactive)
C=CCN(C(=O)C(c1cccs1)N(C(=O)/C=C\C(=O)O)c1c(Cl)cccc1CO)C(C)(C)C (stereo not given) | -0.693 and -0.455 | 0.0333 (inactive) and 0.242 (inactive) | -0.538 and -0.562 | -0.125 and -0.182 | 0.884 and 0.936 | -0.625 and -0.42 | -0.766 and -0.131 | -1.95 and -0.769 | -2.35 and -3.64 | -1.12 and -0.782 | 0.28 and -0.668 | -1.4 and -1.02 | -0.513 and -0.619 | -2.69 and -1.15 | -1.48 and -1.81 | -2.01 and -2.33 | 0.674 and 0.368 | -1.96 and -2.54 | -0.543 and -1 | -0.242 (inactive) and -0.42 (inactive)
CC(C)OC(=O)C=C1C[C@@H](c2ccccc2)O[C@@H](c2ccccc2)O1 | 0.799 and 0.915 | 0.417 (inactive) and 0.224 (inactive) | 0.168 and 0.308 | -0.029 and 0.0219 | 0.749 and 0.727 | 2.74 and 1.87 | 0.809 and 0.779 | 1.33 and 1.3 | 0.0745 and 0.626 | 1.02 and 1.09 | 0.871 and 1.47 | 1.23 and 1.25 | 0.255 and 0.796 | 0.977 and 0.962 | 1.26 and 1.31 | 1.42 and 1.02 | 1.55 and 0.229 | 1.11 and 1.31 | 0.824 and 1.3 | 0.992 (inactive) and -0.692 (inactive)
C#CCCCON=C1C[C@@H](O)[C@@H](O)[C@@H]2[C@@H]3C(=O)N(C4CCCCC4)C(=O)[C@@H]3CC[C@H]12 | 0.691 | -0.393 (inactive) | -0.0006 | -0.11 | 0.508 | 0.186 | 0.806 | 0.866 | -0.133 | 1.15 | 1.31 | 1.1 | 0.498 | 0.962 | -0.0195 | 0.0951 | 0.83 | 0.112 | 0.698 | -1.01 (inactive)
Cc1ccc(S(=O)(=O)N[C@@H]2COC(=O)CC=C[C@@H](C)[C@@H]3C=C[C@H](O)[C@@H](COC(=O)CC=C[C@H]2C)O3)cc1 | -0.311 and -0.304 | -0.842 (inactive) and -0.0662 (inactive) | 0.0426 and -0.161 | -0.14 and -0.124 | -0.0023 and 0.221 | -0.348 and 0.043 | 0.0386 and 0.26 | -0.132 and 0.293 | 0.711 and 0.396 | -0.6 and 0.152 | -0.226 and -0.118 | -0.617 and -0.0999 | -0.466 and -0.318 | -0.656 and 0.267 | 1.34 and 0.443 | 1.01 and 0.578 | 1.78 and -1.7 | 1.26 and 0.632 | -0.113 and -0.0881 | -0.92 (inactive) and 1.02 (inactive)
COC(=O)[C@@]1(Cc2ccc(OC)cc2)[C@H]2c3cc(C(=O)N(C)C)n(Cc4ccc(O)c(OC)c4)c3C[C@H]2CN1C(=O)c1ccccc1 | 1.03 and 0.843 | -0.0164 (inactive) and -0.483 (inactive) | 0.359 and 0.68 | 0.357 and 0.124 | 0.893 and 0.406 | 1.81 and 2.81 | 1.17 and 0.341 | 0.725 and 1.22 | -1.12 and -0.44 | 0.311 and 0.836 | 1.8 and 2.3 | 1.24 and 1.21 | 0.529 and 0.379 | 0.0218 and 0.962 | 0.231 and 0.715 | -0.913 and -0.134 | 1.73 and 1.22 | -0.268 and -0.542 | 1.39 and 0.989 | 1.75 (inactive) and 1.08 (inactive)
C=CCN(C(=O)C(c1cccs1)N(C(=O)/C=C\C(=O)O)c1c(Cl)cccc1CO)c1ccc(OC)cc1 (stereo not given) | -0.464 and -0.473 | -0.244 (inactive) and 0.222 (inactive) | -0.374 and -0.246 | -0.179 and -0.127 | 0.819 and 0.837 | 1.8 and 0.329 | 0.78 and 0.281 | -0.818 and -0.2 | -4.02 and -0.896 | -0.772 and -1.14 | -1.78 and -1.48 | -1.15 and -0.74 | -0.93 and -0.641 | -1.13 and -0.594 | -2.61 and -1.19 | -2.55 and -1.44 | 1.26 and 1.98 | -2.98 and -2.04 | -0.55 and 0.213 | -1.47 (inactive) and -1.26 (inactive)
O=C(NN=C1C[C@@H](O)[C@@H](O)[C@@H]2[C@@H]3C(=O)N(Cc4ccc5c(c4)OCO5)C(=O)[C@@H]3CC[C@H]12)OCc1ccccc1 | -0.401 | -0.0252 (inactive) | 0.157 | -0.11 | -0.612 | -0.648 | -0.21 | 0.0918 | -0.556 | -0.232 | -0.668 | -0.429 | -0.0697 | -0.507 | -1.07 | -0.274 | -0.174 | -0.418 | -0.754 | 0.0421 (inactive)
C=CCN(CCCC)C(=O)C1N(c2ccc(CCO)cc2)C(=O)C2C(C(=O)O)C3C=CC21O3 (stereo not given) | -0.196 and -1.75 | -0.708 (inactive) and -0.319 (inactive) | -0.454 and -0.477 | 0.0039 and -0.14 | 0.809 and 0.91 | 0.253 | -1.05 and -0.525 | -1.48 and -0.741 | -3.26 and -3.79 | -1.74 and -2.64 | -1.5 and -1.42 | -1.48 and -1.18 | -1.03 and 0.339 | -1.01 and -2.98 | -0.852 and -2.67 | -0.893 and -2.56 | -0.898 and -0.353 | -1.39 and -3.01 | 0.0666 and -1.56 | 1.5 (inactive) and -1.51 (inactive)

— PubChem BioAssay
